Assay [1] in a line: inhibitors of TNFa-induced NFkB p65 translocation, primary screen, imaging, HUVEC, MLSMR starter and 10KST1 sets (AID 438;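 active means inhibition above 20% together with a positive visual image hit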;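 further: compound added about 3h40 before a 20 min TNFalpha stimulation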;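 on inhibition: signal is the nuclear over cytoplasmic p65 intensity ratio per well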). As to conditions: HUVEC TNFa-induced p65 nuclear translocation; cell count: measured here: nuclei count (cytotoxicity indicator), at 2.08 µM; inhibition: at 2 µM, stronger effect = higher value, 0% TNFa-plus-vehicle, 100% no-TNFa wells.
Assay [2] is described as follows: reduction of polyQ htt aggregates in cells – imaging, exon1htt(103Q)mCFP cells, high-content imaging, primary screen (AID 483;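 active means visual image review flags a hit and inhibition of aggregation exceeds 20%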;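 further: compound exposure lasted 3 days before fixation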;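 on nuclei count: percent of the per-plate median nuclei count of sample wells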). The following applies: exon1htt(103Q)mCFP cell line, aggregate imaging, at 2 µM; inhibition of aggregation: stronger effect = higher value; nuclei count: measured here: cell count, toxicity.
A short description of assay [3]: endothelial E-selectin expression blockers – imaging, HUVEC, immunofluorescence, MLSMR starter and 10KST1 sets, primary screen (AID 487;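 active means visually confirmed hit in the image check and inhibition above 20%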;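 on inhibition: signal is fraction of cell area covered by stained E-selectin grains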;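 on nuclei count: 100% = median nuclei count of all wells on the same plate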). As to conditions: HUVEC TNFalpha-induced E-selectin immunofluorescence imaging, at 2 µM; inhibition: stronger effect = higher value; nuclei count: measured here: cell number, toxicity.
The target of assay [4] is Voltage-gated potassium channel subunit beta-2 (Rattus norvegicus) (UniProt P62483). Briefly: inhibitors of rat Kvbeta2 reductase activity – biochemical, NADPH fluorescence, primary screen (AID 622;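 active means fluorescence slope higher than the sample average by over 3 SD, cut at about -0.22 in these data, passing the limit was not always enough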;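 further: slope of raw intensity against log time taken from 70 to 1610 s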). As to conditions: recombinant KvBeta, 4-cyanobenzaldehyde reduction, at 10 µM, stronger effect = higher value.
Assay [5] has the same target. Briefly: enhancers of rat Kvbeta2 NADPH turnover – biochemical, NADPH fluorescence, primary screen (AID 623;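 active means NADPH fluorescence slope more negative than the mean of all samples by about 3 SD, 99.7% confidence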;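 further: fluorescence intensity change per second fitted from 20 to 320 s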). The following applies: Recombinant KvBeta, NADPH fluorescence decrease slope, 10 min; at 10 µM; stronger effect = lower value.
Assay [6] has as its target Alpha-2C adrenergic receptor (Homo sapiens) (UniProt P18825). Briefly: compounds altering alpha2C-coupled GIRK flux – cell-based, HEK293 alpha2C/GIRK1/2, thallium flux, primary screen (AID 624;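 active means fluorescence slope after compound addition differing from the mean of all screened samples at 99.7% confidence, in either direction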;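 further: slope of fluorescence ratio to pre-addition baseline per second over 15 to 24 s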). As to conditions: thallium flux BTC fluorescence, at 10 µM, actives lie on both sides.
Assay [7] in a line: blockers of RIG-like receptor reporter activation – cell-based, Sendai virus stimulus, luciferase, 10K MLSCN set, TLR/RLR signaling modifier project, primary screen (AID 602276;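 active means inhibition at or above 50% at 10 µM; inactive means inhibition below 50%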;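 further: firefly luciferase from ISG56 promoter only with Renilla not read in this screen; 0% = Sendai virus plus DMSO and 100% = medium plus DMSO without virus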). The following applies: HEK293 RL24 IRF3 luciferase reporter, at 10 µM, stronger effect = higher value. (In general: A reporter such as luciferase makes a cellular process visible.)
The nature of assay [8]: TLR3 IRF3 reporter activation blockers – cell-based, poly I:C stimulus, luciferase, 10K MLSCN set, primary screen (AID 602277). As to conditions: HEK293-TLR3 RL24 IRF3 luciferase reporter, at 10 µM, stronger effect = higher value.

Molecules are shown by their SMILES. Calls of active or inactive are those of the source.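 How the source made its calls, unless noted: active means inhibition of the reporter signal at or above 50%; inactive means inhibition below 50%.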

Alpha-2C adrenergic receptor (Homo sapiens), sequence (P18825 whole entry, looked up): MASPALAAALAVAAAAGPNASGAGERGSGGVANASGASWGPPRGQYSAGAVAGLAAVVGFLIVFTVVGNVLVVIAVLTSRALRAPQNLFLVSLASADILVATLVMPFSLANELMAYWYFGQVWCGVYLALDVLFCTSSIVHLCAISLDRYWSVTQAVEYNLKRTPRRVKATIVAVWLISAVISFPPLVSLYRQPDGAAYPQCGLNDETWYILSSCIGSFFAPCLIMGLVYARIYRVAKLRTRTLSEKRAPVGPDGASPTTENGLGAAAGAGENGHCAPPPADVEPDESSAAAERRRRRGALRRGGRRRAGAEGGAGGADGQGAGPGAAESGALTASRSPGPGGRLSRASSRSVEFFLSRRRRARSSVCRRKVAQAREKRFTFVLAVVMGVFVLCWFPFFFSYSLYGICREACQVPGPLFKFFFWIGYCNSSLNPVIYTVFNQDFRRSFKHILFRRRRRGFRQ
Voltage-gated potassium channel subunit beta-2 (Rattus norvegicus), sequence (P62483 whole entry, looked up): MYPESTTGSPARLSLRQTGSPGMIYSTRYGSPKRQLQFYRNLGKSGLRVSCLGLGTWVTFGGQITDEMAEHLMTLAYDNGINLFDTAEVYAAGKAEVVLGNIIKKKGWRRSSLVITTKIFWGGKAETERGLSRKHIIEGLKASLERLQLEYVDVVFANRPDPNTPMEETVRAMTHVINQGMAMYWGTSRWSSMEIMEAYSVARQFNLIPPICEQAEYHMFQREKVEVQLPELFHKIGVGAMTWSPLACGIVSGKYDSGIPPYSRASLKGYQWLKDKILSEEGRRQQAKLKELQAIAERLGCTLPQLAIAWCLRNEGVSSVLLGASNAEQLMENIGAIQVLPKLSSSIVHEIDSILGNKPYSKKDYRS

Consider `COc1ccccc1Nc1nc(N)nc(-c2cc3ccccc3o2)n1`, for which the cell count in assay [1] came to 153. The inhibition (commonly the drop in the measured response relative to a control, in per cent) in assay [1] is 1.2% (inactive); in assay [3], 25.7% (inactive); in assay [7] it was -39.9% (inactive); in assay [8] it was -99.9% (inactive). Also, the inhibition of aggregation in assay [2] is -7.1% (inactive). Further, the nuclei count in assay [2] turned out to be 89.1%; in assay [3] it was 85.7%. Besides, the fluorescence slope in assay [4] was -0.332 (inactive). For the same molecule, the NADPH fluorescence slope in assay [5] is -3.9e-05 (inactive). Moreover, the slope in assay [6] is 0.00555 (inactive).

On to `CCOc1ccc2nc(NC(=O)CSc3nc4ccccc4c(=O)n3Cc3ccco3)sc2c1`, for which, in assay [1], the cell count was determined as 654. The inhibition was -6.1% (inactive) in assay [1], -65.7% (inactive) in assay [3], 15.6% (inactive) in assay [7] and 10% (inactive) in assay [8]. In addition, the inhibition of aggregation in assay [2] is -5.6% (inactive). Further, the nuclei count in assay [2] came to 115%; in assay [3], 132%. Moreover, the fluorescence slope in assay [4] was -0.413 (inactive). Also, in assay [5], the NADPH fluorescence slope is 9.6e-06 (inactive). Besides, in assay [6], the slope is 0.00934 (active).

`COCCOC(=O)c1c(C)oc2ccc(NS(=O)(=O)c3ccc(F)cc3)cc12`: the cell count in assay [1] came to 381. The inhibition is 2.5% (inactive) in assay [1], 30.2% (inactive) in assay [3], 14.6% (inactive) in assay [7] and 25.3% (inactive) in assay [8]. Besides, the inhibition of aggregation in assay [2] is 4.7% (inactive). Further, the nuclei count in assay [2] amounted to 123%; in assay [3] it was 93%. For the same molecule, the fluorescence slope in assay [4] is -0.613 (inactive). Besides, the NADPH fluorescence slope in assay [5] is 2.2e-06 (inactive). The slope in assay [6] was 0.00626 (inactive).

Regarding `CC12COC3(C(=O)Nc4ccc(Cl)cn4)CC1CCC32C` (centres undefined), in assay [1], the cell count worked out at 773. Besides, the inhibition was -8% (inactive) in assay [1], -32.6% (inactive) in assay [3], -1.35% (inactive) in assay [7] and 10.2% (inactive) in assay [8]. For the same molecule, the inhibition of aggregation in assay [2] was 16.9% (inactive). Further, the nuclei count in assay [2] came out at 85.1%; in assay [3] it was 102%. For the same molecule, the fluorescence slope in assay [4] is -0.395 (inactive). In addition, the NADPH fluorescence slope in assay [5] is -5.6e-05 (inactive). The slope in assay [6] is 0.00598 (inactive).

On to `Cc1ccc(S(=O)(=O)NCC(=O)N(CC(=O)NCc2ccccc2)CC2CCCO2)cc1` (centres undefined), for which the cell count in assay [1] is 341. The inhibition was -16.5% (inactive) in assay [1], -31.2% (inactive) in assay [3], 12.2% (inactive) in assay [7] and 15.3% (inactive) in assay [8]. Moreover, the inhibition of aggregation in assay [2] is 14.8% (inactive). Also, the nuclei count in assay [2] is 107%; in assay [3], 170%. Further, in assay [4], the fluorescence slope was -0.599 (inactive). Further, the NADPH fluorescence slope in assay [5] was 1.2e-05 (inactive). The slope in assay [6] was 0.00602 (inactive).

As for `CCn1c(=O)c(C(=O)NCc2ccc(OC)cc2)c(O)c2ccccc21`, the cell count in assay [1] was 685. Besides, the inhibition in assay [1] is 12.5% (inactive); in assay [3], 33.9% (inactive); in assay [7] it was 14.7% (inactive); in assay [8] it was 16.2% (inactive). Besides, in assay [2], the inhibition of aggregation was 0.6% (inactive). Moreover, the nuclei count in assay [2] and in assay [3] was 101% throughout. Besides, the fluorescence slope in assay [4] is -0.353 (inactive). Also, in assay [5], the NADPH fluorescence slope was -2.5e-05 (inactive). Further, the slope in assay [6] is 0.00899 (inactive).

On to `COc1ccc(CCNC(=O)c2cnc3scc(C)n3c2=O)cc1OC`, for which, in assay [1], the cell count amounted to 573. In addition, the inhibition is -5.3% (inactive) in assay [1], 19.7% (inactive) in assay [3], 6.05% (inactive) in assay [7] and 33.9% (inactive) in assay [8]. For the same molecule, the inhibition of aggregation in assay [2] was -6% (inactive). For the same molecule, the nuclei count was 82.6% in assay [2] and 86.4% in assay [3]. Besides, the fluorescence slope in assay [4] was -0.411 (inactive). Besides, in assay [5], the NADPH fluorescence slope was -6.2e-05 (inactive). In addition, the slope in assay [6] is 0.00579 (inactive).

With `O=C(CN1CCCN(S(=O)(=O)c2ccc(Br)cc2)CC1)Nc1ccc2c(c1)OCO2`, in assay [1], the cell count was 587. Further, the inhibition is -4.1% (inactive) in assay [1], -24.8% (inactive) in assay [3], 10.3% (inactive) in assay [7] and 38.2% (inactive) in assay [8]. Also, the inhibition of aggregation in assay [2] was -15.4% (inactive). For the same molecule, the nuclei count in assay [2] was determined as 107%; in assay [3] it was 84.9%. In addition, in assay [4], the fluorescence slope was -0.491 (inactive). The NADPH fluorescence slope in assay [5] is -3.2e-05 (inactive). Moreover, the slope in assay [6] was 0.00566 (inactive).

In the case of `O=C(c1ccc2nc(N3CCCCC3)sc2c1)N1CCN(c2ccccn2)CC1`, the cell count in assay [1] worked out at 669. The inhibition is -0.8% (inactive) in assay [1], 5% (inactive) in assay [3], -4.41% (inactive) in assay [7] and 3.71% (inactive) in assay [8]. Besides, the inhibition of aggregation in assay [2] is -24.8% (inactive). Moreover, the nuclei count in assay [2] was 99.9%; in assay [3], 118%. Besides, the fluorescence slope in assay [4] is -0.589 (inactive). In addition, the NADPH fluorescence slope in assay [5] was 5.6e-06 (inactive). Besides, the slope in assay [6] was 0.00632 (inactive).

As for `O=C(NC1(C(=O)NC2CCCCC2)CCCCC1)c1ccc2c(c1)OCO2`, in assay [1], the cell count was found to be 578. Also, the inhibition in assay [1] was 6.3% (inactive); in assay [3], -45.8% (inactive); in assay [7], 7.94% (inactive); in assay [8], 19% (inactive). In addition, the inhibition of aggregation in assay [2] is 16.2% (inactive). In addition, the results for the nuclei count in assay [2] and in assay [3] were 96.2% and 91.4%, respectively. Also, in assay [4], the fluorescence slope is -0.524 (inactive). Moreover, the NADPH fluorescence slope in assay [5] was -3.1e-05 (inactive). Also, the slope in assay [6] was 0.00509 (inactive).

With `COC(=O)c1[nH]c2c(c1C)C(=O)CC(c1cc(OC)ccc1OC)C2` (centres undefined), the cell count in assay [1] stood at 546. Besides, the inhibition is -4.2% (inactive) in assay [1], -36.2% (inactive) in assay [3], 38.3% (inactive) in assay [7] and 21.5% (inactive) in assay [8]. In addition, in assay [2], the inhibition of aggregation was 30.2% (inactive). Further, the nuclei count in assay [2] came out at 81%; in assay [3] it was 114%. The fluorescence slope in assay [4] was -0.573 (inactive). Besides, the NADPH fluorescence slope in assay [5] is -1.2e-05 (inactive). Further, the slope in assay [6] was 0.00652 (inactive).

Regarding `Cc1ccc(N(C(C)C(=O)Nc2ccc(S(=O)(=O)N3CCOCC3)cc2)S(C)(=O)=O)cc1` (centres undefined), the cell count in assay [1] was 522. Further, the inhibition in assay [1] was -7.3% (inactive); in assay [3], -0.3% (inactive); in assay [7], 5.72% (inactive); in assay [8], 10.8% (inactive). Moreover, in assay [2], the inhibition of aggregation is 23.8% (inactive). Further, the nuclei count worked out at 68.3% in assay [2] and 92.3% in assay [3]. Moreover, in assay [4], the fluorescence slope was -0.518 (inactive). Moreover, the NADPH fluorescence slope in assay [5] is -1.3e-05 (inactive). Further, the slope in assay [6] is 0.00486 (inactive).

In the case of `O=C(CN1CCN(c2nc(-c3ccc(F)cc3)cs2)CC1)NCc1ccc2c(c1)OCO2`, the cell count in assay [1] amounted to 491. The inhibition in assay [1] was 9.9% (inactive); in assay [3] it was -34.5% (inactive); in assay [7], 16.7% (inactive); in assay [8] it was 17.8% (inactive). The inhibition of aggregation in assay [2] was 5.2% (inactive). Further, the figures for the nuclei count in assay [2] and in assay [3] were 108% and 107%, respectively. Also, the fluorescence slope in assay [4] is -0.582 (inactive). Also, in assay [5], the NADPH fluorescence slope was -2.2e-05 (inactive). Further, the slope in assay [6] was 0.00522 (inactive).

As to `CCN(C1CCCCC1)S(=O)(=O)c1ccc(OC)c(C)c1`, the cell count in assay [1] stood at 862. Moreover, the inhibition is -3.6% (inactive) in assay [1], -104% (inactive) in assay [3], -0.395% (inactive) in assay [7] and 28.2% (inactive) in assay [8]. The inhibition of aggregation in assay [2] was 9.9% (inactive). The nuclei count is 98.1% in assay [2] and 128% in assay [3]. Besides, the fluorescence slope in assay [4] is -0.498 (inactive). The NADPH fluorescence slope in assay [5] is -2.3e-05 (inactive). Also, in assay [6], the slope was 0.00415 (inactive).
